Experiments:
Conditions in all cases: concentration: 1 μM, replicates: in singlicate; n = 1
[1] = system: TLK2
[2] = system: TNIK
[3] = system: TNK1
[4] = system: TNK2
[5] = system: TNNI3K
[6] = system: T1, TRKA
T1 construct: gene NTRK1

[7] = system: TRKB
[8] = system: T2, TRKC
T2 construct: gene NTRK3

[9] = system: TRPM6
[10] = system: TSSK1B
[11] = system: TSSK3
[12] = system: TTK
[13] = system: TXK
[14] = system: TYK2(JH1domain-catalytic)
[15] = system: TYK2(JH2domain-pseudokinase)
[16] = system: TYRO3
[17] = system: ULK1
[18] = system: ULK2
[19] = system: ULK3
[20] = system: T3, VEGFR2
T3 construct: gene KDR
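Note: KINOMEscan kinase panel screen.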

Fc1ccc(-c2ncn(CCCN3CCOCC3)c2-c2cccnc2)cc1 [SB-211743]
%Inh [1]: 0%
%Inh [2]: 13%
%Inh [3]: 14%
%Inh [4]: 0%
%Inh [5]: 0%
%Inh [6]: 0%
%Inh [7]: 0%
%Inh [8]: 0%
%Inh [9]: 3%
%Inh [10]: 0%
%Inh [11]: 0%
%Inh [12]: 15%
%Inh [13]: 0%
%Inh [14]: 0%
%Inh [15]: 7%
%Inh [16]: 0%
%Inh [17]: 4%
%Inh [18]: 2%
%Inh [19]: 18%
%Inh [20]: 0%

C[C@@H](Oc1cc(-n2cnc3ccc(NC(=O)NC(C)(C)C)cc32)sc1C(N)=O)c1ccccc1Cl [GSK346294]
%Inh [1]: 0%
%Inh [2]: 0%
%Inh [3]: 0%
%Inh [4]: 9%
%Inh [5]: 13%
%Inh [6]: 33%
%Inh [7]: 0%
%Inh [8]: 0%
%Inh [9]: 0%
%Inh [10]: 20%
%Inh [11]: 21%
%Inh [12]: 0%
%Inh [13]: 0%
%Inh [14]: 8%
%Inh [15]: 0%
%Inh [16]: 0%
%Inh [17]: 0%
%Inh [18]: 0%
%Inh [19]: 15%
%Inh [20]: 3%

O=C(c1ccc(-c2cc(-c3c[nH]nc3-c3ccccn3)ccn2)cc1)N1CCOCC1 [GW812171]
%Inh [1]: 13%
%Inh [2]: 30%
%Inh [3]: 0%
%Inh [4]: 0%
%Inh [5]: 0%
%Inh [6]: 0%
%Inh [7]: 0%
%Inh [8]: 0%
%Inh [9]: 17%
%Inh [10]: 0%
%Inh [11]: 0%
%Inh [12]: 0%
%Inh [13]: 11%
%Inh [14]: 0%
%Inh [15]: 21%
%Inh [16]: 0%
%Inh [17]: 14%
%Inh [18]: 38%
%Inh [19]: 3%
%Inh [20]: 0%

Nc1nccc(-c2c(-c3ccc(F)cc3)ncn2C2CCN(CC(F)(F)F)CC2)n1 [SB-236560]
%Inh [1]: 0%
%Inh [2]: 6%
%Inh [3]: 0%
%Inh [4]: 10%
%Inh [5]: 0%
%Inh [6]: 70%
%Inh [7]: 35%
%Inh [8]: 18%
%Inh [9]: 0%
%Inh [10]: 0%
%Inh [11]: 67%
%Inh [12]: 0%
%Inh [13]: 0%
%Inh [14]: 14%
%Inh [15]: 82%
%Inh [16]: 0%
%Inh [17]: 0%
%Inh [18]: 30%
%Inh [19]: 10%
%Inh [20]: 0%

Cl.Nc1ncnc2occ(-c3ccc(NC(=O)Nc4cc(C(F)(F)F)ccc4F)cc3)c12 [SB-707548]
%Inh [1]: 4%
%Inh [2]: 67%
%Inh [3]: 46%
%Inh [4]: 20%
%Inh [5]: 90.8%
%Inh [6]: 100%
%Inh [7]: 94.1%
%Inh [8]: 100%
%Inh [9]: 0%
%Inh [10]: 0%
%Inh [11]: 11%
%Inh [12]: 35%
%Inh [13]: 0%
%Inh [14]: 0%
%Inh [15]: 12%
%Inh [16]: 0%
%Inh [17]: 0%
%Inh [18]: 0%
%Inh [19]: 19%
%Inh [20]: 99.8%

CN(C1=C(c2ccccc2)C(=O)NC1=O)c1ccccc1 [SB-334860]
%Inh [1]: 6%
%Inh [2]: 4%
%Inh [3]: 7%
%Inh [4]: 18%
%Inh [5]: 20%
%Inh [6]: 18%
%Inh [7]: 0%
%Inh [8]: 0%
%Inh [9]: 31%
%Inh [10]: 11%
%Inh [11]: 15%
%Inh [12]: 0%
%Inh [13]: 83%
%Inh [14]: 0%
%Inh [15]: 0%
%Inh [16]: 0%
%Inh [17]: 5%
%Inh [18]: 8%
%Inh [19]: 6%
%Inh [20]: 12%

COc1cc2c(cc1OCCN1CCN(C)CC1)ncc1c3ccc(C#N)cc3[nH]c21
%Inh [1]: 0%
%Inh [2]: 91%
%Inh [3]: 8%
%Inh [4]: 0%
%Inh [5]: 2%
%Inh [6]: 99.8%
%Inh [7]: 97.2%
%Inh [8]: 83%
%Inh [9]: 0%
%Inh [10]: 34%
%Inh [11]: 9%
%Inh [12]: 7%
%Inh [13]: 0%
%Inh [14]: 0%
%Inh [15]: 35%
%Inh [16]: 0%
%Inh [17]: 92.4%
%Inh [18]: 99.9%
%Inh [19]: 66%
%Inh [20]: 23%

COc1ccc(Nc2nccc(N3CCC(NC(=O)Nc4cccc(C(C)=O)c4)C3)n2)cc1 (centres unmarked) [GSK1379731]
%Inh [1]: 0%
%Inh [2]: 0%
%Inh [3]: 0%
%Inh [4]: 0%
%Inh [5]: 48%
%Inh [6]: 50%
%Inh [7]: 44%
%Inh [8]: 78%
%Inh [9]: 2%
%Inh [10]: 0%
%Inh [11]: 8%
%Inh [12]: 15%
%Inh [13]: 0%
%Inh [14]: 35%
%Inh [15]: 16%
%Inh [16]: 6%
%Inh [17]: 18%
%Inh [18]: 0%
%Inh [19]: 16%
%Inh [20]: 0%

CCCCCc1nc2c(N)ncnc2n1CCCCC [SKF-97255]
%Inh [1]: 20%
%Inh [2]: 0%
%Inh [3]: 19%
%Inh [4]: 0%
%Inh [5]: 0%
%Inh [6]: 0%
%Inh [7]: 0%
%Inh [8]: 0%
%Inh [9]: 13%
%Inh [10]: 0%
%Inh [11]: 0%
%Inh [12]: 0%
%Inh [13]: 12%
%Inh [14]: 7%
%Inh [15]: 9%
%Inh [16]: 0%
%Inh [17]: 12%
%Inh [18]: 12%
%Inh [19]: 11%
%Inh [20]: 0%

CNc1ncnc2[nH]ncc12 [SKF-18355]
%Inh [1]: 0%
%Inh [2]: 17%
%Inh [3]: 0%
%Inh [4]: 0%
%Inh [5]: 0%
%Inh [6]: 0%
%Inh [7]: 0%
%Inh [8]: 0%
%Inh [9]: 23%
%Inh [10]: 0%
%Inh [11]: 0%
%Inh [12]: 0%
%Inh [13]: 0%
%Inh [14]: 15%
%Inh [15]: 27%
%Inh [16]: 0%
%Inh [17]: 11%
%Inh [18]: 42%
%Inh [19]: 14%
%Inh [20]: 1%

From publication PMC5540273 (PLoS ONE, 2017)
